{"source": "PubChem BioAssay AID1159580", "about": "(chemical genetic matrix, 2015)", "test": "chemical genetic growth profiling, strain panel (AID 1159580);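 also: tested at 20 µM; growth read once vehicle control cultures reached saturation at 30 °C; 1 = growth at the plate median or of vehicle wells; lower values mean less growth of the strain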", "details": "S. cerevisiae deletion strains, growth OD", "note": "Hit rate of the full screen: of about 5,500 compounds, about 2,000 (36%) were called active. About 18% were inconclusive and are not listed. The list shows a part of the results. Values without a mark were called inactive. Rule as the data show it: active = normalized growth mostly below about 0.91 (no sharp cut-off); inconclusive = no clear call, values can overlap the other calls; inactive = mostly above about 0.92."}
{"smiles": "COC(=O)/C=C1/OC(c2ccc(OC)cc2)=CC1=O", "values": [{"measurement": "normalized growth", "setting": "locus YAR019C, strain CDC15, active compounds read low", "value": "0.283 (active)"}, {"measurement": "normalized growth", "setting": "locus YBL105C, strain PKC1, active compounds read low", "value": "0.594 (active)"}, {"measurement": "normalized growth", "setting": "locus YBR135W, strain CKS1, active compounds read low", "value": "0.428 (active)"}, {"measurement": "normalized growth", "setting": "locus YBR136W, strain MEC1, active compounds read low", "value": "0.671 (active)"}, {"measurement": "normalized growth", "setting": "locus YDL017W, strain CDC7, active compounds read low", "value": 0.968}, {"measurement": "normalized growth", "setting": "locus YDL101C, strain DUN1, active compounds read low", "value": "0.447 (active)"}, {"measurement": "normalized growth", "setting": "locus YDL214C, strain PRR2, active compounds read low", "value": "0.105 (active)"}, {"measurement": "normalized growth", "setting": "locus YDR052C, strain DBF4, active compounds read low", "value": 0.981}, {"measurement": "normalized growth", "setting": "locus YDR054C, strain cdc34, active compounds read low", "value": "0.464 (active)"}, {"measurement": "normalized growth", "setting": "locus YDR226W, strain ADK1, active compounds read low", "value": 0.923}, {"measurement": "normalized growth", "setting": "locus YDR477W, strain SNF1, active compounds read low", "value": "0.101 (active)"}, {"measurement": "normalized growth", "setting": "locus YER123W, strain YCK3, active compounds read low", "value": "0.102 (active)"}, {"measurement": "normalized growth", "setting": "locus YER133W, strain GLC7, active compounds read low", "value": "0.0947 (active)"}, {"measurement": "normalized growth", "setting": "locus YFL029C, strain CAK1, active compounds read low", "value": "0.177 (active)"}, {"measurement": "normalized growth", "setting": "locus YFR003C, strain YPI1, active compounds read low", "value": 0.98}, {"measurement": "normalized growth", "setting": "locus YFR019W, strain FAB1, active compounds read low", "value": "0.099 (active)"}, {"measurement": "normalized growth", "setting": "locus YFR028C, strain CDC14, active compounds read low", "value": "0.433 (active)"}, {"measurement": "normalized growth", "setting": "locus YGR040W, strain KSS1, active compounds read low", "value": "0.108 (active)"}, {"measurement": "normalized growth", "setting": "locus YGR052W, strain FMP48, active compounds read low", "value": "0.125 (active)"}, {"measurement": "normalized growth", "setting": "locus YGR092W, strain DBF2, active compounds read low", "value": "0.154 (active)"}, {"measurement": "normalized growth", "setting": "locus YHR030C, strain SLT2, active compounds read low", "value": "0.14 (active)"}, {"measurement": "normalized growth", "setting": "locus YHR079C, strain IRE1, active compounds read low", "value": "0.29 (active)"}, {"measurement": "normalized growth", "setting": "locus YHR082C, strain KSP1, active compounds read low", "value": "0.143 (active)"}, {"measurement": "normalized growth", "setting": "locus YHR205W, strain SCH9, active compounds read low", "value": "0.0277 (active)"}, {"measurement": "normalized growth", "setting": "locus YIL147C, strain SLN1, active compounds read low", "value": 0.978}, {"measurement": "normalized growth", "setting": "locus YJL095W, strain BCK1, active compounds read low", "value": "0.124 (active)"}, {"measurement": "normalized growth", "setting": "locus YJL157C, strain FAR1, active compounds read low", "value": "0.121 (active)"}, {"measurement": "normalized growth", "setting": "locus YJR066W, strain TOR1 (second series), active compounds read low", "value": "0.102 (active)"}, {"measurement": "normalized growth", "setting": "locus YJR066W, strain TOR1, active compounds read low", "value": "0.15 (active)"}, {"measurement": "normalized growth", "setting": "locus YKL048C, strain ELM1, active compounds read low", "value": "0.402 (active)"}, {"measurement": "normalized growth", "setting": "locus YKL067W, strain YNK1, active compounds read low", "value": "0.0947 (active)"}, {"measurement": "normalized growth", "setting": "locus YKL101W, strain HSL1, active compounds read low", "value": "0.156 (active)"}, {"measurement": "normalized growth", "setting": "locus YKL193C, strain SDS22, active compounds read low", "value": "0.221 (active)"}, {"measurement": "normalized growth", "setting": "locus YKL203C, strain TOR2, active compounds read low", "value": "0.103 (active)"}, {"measurement": "normalized growth", "setting": "locus YLR113W, strain HOG1, active compounds read low", "value": "0.163 (active)"}, {"measurement": "normalized growth", "setting": "locus YLR133W, strain CKI1, active compounds read low", "value": "0.129 (active)"}, {"measurement": "normalized growth", "setting": "locus YLR403W, strain SFP1, active compounds read low", "value": "0.16 (active)"}, {"measurement": "normalized growth", "setting": "locus YML070W, strain DAK1, active compounds read low", "value": "0.0894 (active)"}, {"measurement": "normalized growth", "setting": "locus YMR001C, strain CDC5, active compounds read low", "value": "0.273 (active)"}, {"measurement": "normalized growth", "setting": "locus YMR205C, strain PFK2 (second series), active compounds read low", "value": "0.152 (active)"}, {"measurement": "normalized growth", "setting": "locus YMR277W, strain FCP1, active compounds read low", "value": "0.274 (active)"}, {"measurement": "normalized growth", "setting": "locus YNL006W, strain LST8, active compounds read low", "value": 0.989}, {"measurement": "normalized growth", "setting": "locus YNL020C, strain ARK1, active compounds read low", "value": "0.315 (active)"}, {"measurement": "normalized growth", "setting": "locus YNL183C, strain NPR1, active compounds read low", "value": "0.115 (active)"}, {"measurement": "normalized growth", "setting": "locus YNL222W, strain SSU72, active compounds read low", "value": "0.499 (active)"}, {"measurement": "normalized growth", "setting": "locus YNL307C, strain MCK1 (second series), active compounds read low", "value": "0.123 (active)"}, {"measurement": "normalized growth", "setting": "locus YOL078W, strain AVO1, active compounds read low", "value": "0.316 (active)"}, {"measurement": "normalized growth", "setting": "locus YOL136C, strain PFK27, active compounds read low", "value": "0.102 (active)"}, {"measurement": "normalized growth", "setting": "locus YOR061W, strain CKA2, active compounds read low", "value": "0.308 (active)"}, {"measurement": "normalized growth", "setting": "locus YOR119C, strain RIO1, active compounds read low", "value": "0.108 (active)"}, {"measurement": "normalized growth", "setting": "locus YOR231W, strain MKK1, active compounds read low", "value": "0.23 (active)"}, {"measurement": "normalized growth", "setting": "locus YOR329C, strain SCD5, active compounds read low", "value": 0.988}, {"measurement": "normalized growth", "setting": "locus YPL031C, strain PHO85, active compounds read low", "value": "0.103 (active)"}, {"measurement": "normalized growth", "setting": "locus YPL153C, strain RAD53, active compounds read low", "value": "0.221 (active)"}, {"measurement": "normalized growth", "setting": "locus YPL204W, strain HRR25, active compounds read low", "value": "0.282 (active)"}, {"measurement": "normalized growth", "setting": "locus YPL209C, strain IPL1, active compounds read low", "value": "0.5 (active)"}, {"measurement": "normalized growth", "setting": "locus YPL256C, strain CLN2, active compounds read low", "value": "0.154 (active)"}, {"measurement": "normalized growth", "setting": "locus YPR025C, strain CCL1, active compounds read low", "value": "0.576 (active)"}, {"measurement": "normalized growth", "setting": "locus YPR106W, strain ISR1, active compounds read low", "value": "0.507 (active)"}, {"measurement": "normalized growth", "setting": "strain NNK1, active compounds read low", "value": "0.11 (active)"}, {"measurement": "normalized growth", "setting": "strain TSCII, active compounds read low", "value": "0.265 (active)"}]}
